# PubChem BioAssay (NCI)
# The panel holds about 79,000 compounds, 15% with a hit somewhere; the sample as a whole holds those more often. A number with no mark means an inactive call. The source made the active and inactive calls. No stated cut-off is given here; in the data, active means growth inhibition above about 70%; inactive means the rest.
# Experiments:
# [1] = NCI Yeast Anticancer Drug Screen. Data for the rad50 strain (AID 155);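 further: 0% = growth of vehicle-only cultures of the same strain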; details: S. cerevisiae rad50 strain growth inhibition, stronger effect = higher value
# Outline: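 Relative growth inhibition (compound vs vehicle) was measured in yeast with a defined repair-gene alteration.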
# [2] = NCI Yeast Anticancer Drug Screen. Data for the mec2-1 strain (AID 157); details: S. cerevisiae mec2-1 strain, stronger effect = higher value
# Outline: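 Strain: mec2-1 (DNA repair/cell cycle alteration). Compound exposure, then growth measured; inhibition expressed relative to vehicle.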
# [3] = NCI Yeast Anticancer Drug Screen. Data for the sgs1 mgt1 strain (AID 161);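 further: 0% = growth of cultures given vehicle only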; details: S. cerevisiae sgs1 mgt1 strain, stronger effect = higher value
# Outline: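 Inhibition of yeast growth, normalised to vehicle-treated controls, is reported for a strain bearing genetic alterations in DNA damage repair.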
# [4] = NCI Yeast Anticancer Drug Screen. Data for the cln2 rad14 strain (AID 165);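 further: 0% = growth equal to vehicle treated cultures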; details: S. cerevisiae cln2 rad14 strain, stronger effect = higher value
# Outline: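 Compounds are applied to the cln2 rad14 yeast strain, and growth is then compared with that of vehicle-treated cultures to give inhibition.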
# [5] = NCI Yeast Anticancer Drug Screen. Data for the bub3 strain (AID 167); details: S. cerevisiae bub3 mutant strain, stronger effect = higher value
# Outline: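 Screening used yeast with an engineered genetic alteration affecting cell cycle control. Compound-exposed cultures were compared with vehicle cultures, and reduced growth was taken as inhibition.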
# [6] = NCI Yeast Anticancer Drug Screen. Data for the mlh1 rad18 strain (AID 175); details: S. cerevisiae mlh1 rad18 strain growth inhibition, stronger effect = higher value
# Outline: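 Read-out is yeast growth inhibition, calculated against vehicle-only controls. The compound was applied to a strain engineered with DNA damage repair alterations.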
# [7] = at 5.0 µM (retest, dose inferred, filed as 0.5)
# [8] = at 50.0 µM (retest, dose inferred, filed as 5.0)
SMILES,"growth inhibition [1, 7]","growth inhibition [1, 8]",growth inhibition ([1]; at 50.0 µM),"growth inhibition [2, 7]","growth inhibition [2, 8]",growth inhibition ([2]; at 50.0 µM),"growth inhibition [3, 7]","growth inhibition [3, 8]",growth inhibition ([3]; at 50.0 µM),"growth inhibition [4, 7]","growth inhibition [4, 8]",growth inhibition ([4]; at 50.0 µM),"growth inhibition [5, 7]","growth inhibition [5, 8]",growth inhibition ([5]; at 50.0 µM),"growth inhibition [6, 7]","growth inhibition [6, 8]",growth inhibition ([6]; at 50.0 µM)
C/C=C(/CCC1NCCC2c3ccccc3NC12)[Si](C)(C)C (configuration not stated),1%,8%,10.2%,-5%,8%,7.15%,-2%,37%,59.6%,-5%,0%,0.15%,-3%,15%,5.6%,-4%,37%,44.5%
COc1ccc(C(=O)C(c2ccc(OC)cc2)C2(O)C(=O)Nc3c(C)cc(Cl)cc32)cc1 (configuration not stated),21%,21%,-25.1%,-15%,-15%,89% (active),-9%,-9%,87.8% (active),3%,3%,69.7%,-3%,-3%,89.8% (active),-2%,-2%,38.7%
CCCCCCCCCCCC(=O)NN,14%,82% (active),97.4% (active),12%,43%,97.6% (active),6%,68%,98% (active),-3%,65%,97% (active),22%,52%,95.3% (active),8%,82% (active),97.8% (active)
NC(Cc1nn[nH]n1)C(=O)O (configuration not stated),3%,-15%,-13.2%,-6%,-10%,-5.95%,-16%,-15%,-42.8%,-11%,-6%,22.4%,10%,-13%,0.95%,-18%,-6%,-23%
CC(C)OC(=O)CCCCCC1CCCCC1,6%,9%,0.95%,-2%,2%,13.5%,3%,11%,1.4%,10%,6%,31.7%,8%,3%,-0.25%,4%,7%,8.8%
CC(=O)NNc1nc(C)c(C(=O)NNC(=O)C(=O)Nc2ccc(Cl)cc2Cl)s1,1%,82% (active),54.6%,1%,94% (active),39.4%,5%,87% (active),53.2%,-4%,85% (active),-38.2%,5%,89% (active),45.4%,-2%,89% (active),73.9% (active)
COc1ccccc1OCC(COC(=O)Nc1ccc(C)cc1)OC(=O)Nc1ccc(C)cc1 (configuration not stated),2%,2%,88.4% (active),-5%,-5%,82.4% (active),-18%,-18%,85.2% (active),-2%,-2%,78.6% (active),-1%,-1%,85% (active),-1%,-1%,78.7% (active)
CC(C)(Br)C(=O)c1ccc([N+](=O)[O-])o1,49%,99% (active),90.6% (active),62%,100% (active),93.5% (active),85% (active),100% (active),89.4% (active),51%,99% (active),84.2% (active),42%,99% (active),91.8% (active),91% (active),99% (active),91% (active)
CC1=CC(=N/O)/C=CC/1=C(\C#N)c1ccccc1,-14%,99% (active),99.2% (active),-11%,99% (active),99.4% (active),-6%,99% (active),99.4% (active),-47%,99% (active),99.3% (active),-17%,99% (active),99.4% (active),-20%,100% (active),98.7% (active)
[Cu+2].[NH-]c1ccccc1O.[NH-]c1ccccc1[OH2+],7%,69%,50.6%,20%,80% (active),46.6%,15%,67%,60.4%,11%,59%,35.8%,45%,67%,75.8% (active),28%,82% (active),75.6% (active)
Cc1nn(C(=O)c2ccccc2O)c2c1C(c1ccco1)SC(N)=N2 (configuration not stated),-6%,65%,67.5%,11%,59%,38.8%,8%,64%,57%,10%,52%,43.6%,7%,86% (active),69%,11%,86% (active),59.3%
C=CS(=O)(=O)c1ccc(C)cc1,0%,49%,84% (active),6%,70% (active),78.7% (active),7%,55%,81.4% (active),5%,31%,37.2%,4%,61%,75.8% (active),6%,87% (active),88.5% (active)
O=c1c2cc3c(cc2c2cccc4c2n1CCC4)OCO3,-1%,44%,71.2% (active),0%,12%,23.4%,-4%,13%,25.4%,-3%,6%,42.4%,2%,31%,20.4%,-2%,15%,53.7%
CCCCCCN(S(=O)(=O)c1ccc([N+](=O)[O-])cc1)S(=O)(=O)c1ccc([N+](=O)[O-])cc1,23%,48%,66.8%,-105%,51%,73.7% (active),8%,48%,71.3% (active),8%,55%,68.7%,32%,50%,56.9%,18%,48%,73.8% (active)
COC1=CC(=O)c2ncc(Cl)cc2C1=O,-4%,97% (active),96% (active),-2%,92% (active),95.5% (active),-9%,89% (active),93.2% (active),-10%,96% (active),97.3% (active),-40%,88% (active),83.5% (active),28%,97% (active),98.3% (active)
O=C(O)c1cc(C(=O)O)c(C(=O)O)cc1C(=O)O.[NH-]C1CCCC1.[NH-]C1CCCC1.[NH-]C1CCCC1.[NH-]C1CCCC1.[Pt+2].[Pt+2],4%,99% (active),99.5% (active),10%,100% (active),99.6% (active),15%,99% (active),99.5% (active),0%,99% (active),99% (active),-1%,99% (active),99% (active),16%,99% (active),99% (active)
CCOC(=O)C1=C(C)NC(C)=C(C(=O)OCC)C1c1c(-c2ccccc2)noc1C,23%,84% (active),6.6%,7%,62%,-2.3%,18%,69%,2.2%,0%,40%,-3.5%,1%,70% (active),0.85%,2%,61%,11.9%
CC(=O)N(C1=CC(=O)c2ccccc2C1=O)c1ccc(Cl)cc1,95% (active),97% (active),96.7% (active),92% (active),98% (active),95% (active),95% (active),97% (active),95.2% (active),52%,98% (active),90.8% (active),89% (active),98% (active),90.5% (active),92% (active),98% (active),93.5% (active)
O=C(N=Nc1c(O)[nH]c2ccccc12)C(O)(c1ccccc1)c1ccccc1,18%,32%,-6.25%,19%,32%,-8.75%,21%,82% (active),80.7% (active),26%,27%,35.5%,12%,38%,25.9%,29%,38%,29.1%
